# Results reported in article PMC5540273 (PLoS ONE, 2017).
# Key:
# Details in all cases: concentration: 1 μM, replicates: in singlicate; n = 1
# [1] = test system: T1, MEK5
# T1 construct: gene MAP2K5
# [2] = test system: T2, MEK6
# T2 construct: gene MAP2K6
# [3] = test system: MELK
# [4] = test system: MERTK
# [5] = test system: MET
# [6] = test system: T3, MINK
# T3 construct: gene MINK1
# [7] = test system: MKK7
# [8] = test system: MKNK1
# [9] = test system: MKNK2
# [10] = test system: T4, MLCK
# T4 construct: gene MYLK3
# [11] = test system: T5, MLK1
# T5 construct: gene MAP3K9
# [12] = test system: MLK2
# [13] = test system: MLK3
# [14] = test system: MRCKA
# [15] = test system: T6, MRCKB
# T6 construct: gene CDC42BPB
# [16] = test system: MST1R
# [17] = test system: T7, MST1
# T7 construct: gene STK4
# [18] = test system: T8, MST2
# T8 construct: gene STK3
# [19] = test system: T9, MST3
# T9 construct: gene STK24
# [20] = test system: MST4
# 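Note: KINOMEscan kinase panel screen.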
Compound,%Inh [1],%Inh [2],%Inh [3],%Inh [4],%Inh [5],%Inh [6],%Inh [7],%Inh [8],%Inh [9],%Inh [10],%Inh [11],%Inh [12],%Inh [13],%Inh [14],%Inh [15],%Inh [16],%Inh [17],%Inh [18],%Inh [19],%Inh [20]
N#Cc1cnc2cc(-c3cnc(CNCCN4CCOCC4)s3)ccc2c1Nc1ccc(Oc2ccccc2)cc1 [GW664114],99.9%,0%,15%,72%,7%,95.2%,6%,6%,6%,0%,78%,17%,83%,9%,0%,86%,20%,12%,34%,18%
CCn1c(-c2nonc2N)nc2c(-c3ccccc3)ncc(OCCCN)c21.O=C(O)C(F)(F)F.O=C(O)C(F)(F)F [GSK260205],92.8%,0%,20%,7%,21%,95.7%,0%,0%,1%,9%,0%,0%,0%,99.9%,99.3%,45%,52%,0%,38%,71%
Fc1cc(Cl)ccc1Nc1ccnc2cc(-c3ccc(CN4CCOCC4)o3)ccc12 [GW560109],99.8%,0%,0%,28%,51%,58%,10%,13%,77%,0%,2%,0%,0%,13%,0%,0%,0%,0%,0%,0%
CCNC(=O)/C=C/c1n[nH]c2cc(Sc3ccccc3C(=O)NC)ccc12,45%,0%,7%,20%,13%,56%,0%,0%,1%,0%,7%,7%,0%,0%,48%,8%,0%,0%,30%,0%
COc1cccc2c(-c3ccncc3)c(-c3ccc(F)cc3)nn12 [GW468513],33%,0%,0%,0%,84%,78%,0%,22%,0%,6%,0%,1%,4%,60%,67%,15%,31%,0%,0%,0%
COC(=O)Nc1nc2cc(Oc3ccc(NC(=O)Nc4cccc(SC)c4)cc3)ccc2[nH]1.Cl [GW697999],55%,0%,0%,89%,21%,23%,0%,32%,65%,0%,0%,0%,0%,14%,0%,29%,4%,0%,0%,0%
Cn1cc(-c2cnc(N)c3c(-c4ccc5c(c4)CCN5C(=O)Cc4ccccc4)csc23)cn1 [GSK2593074],99.8%,7%,0%,90%,79%,16%,0%,0%,0%,0%,14%,25%,14%,10%,10%,12%,97.8%,100%,7%,33%
O=C(Nc1n[nH]c2nc(-c3ccccc3)ccc12)C1CC1 [SB-708999],76%,0%,13%,27%,0%,71%,31%,30%,1%,62%,0%,11%,5%,8%,0%,0%,3%,0%,3%,41%
Cl.Cl.NC(CNC(=O)c1cc(Br)c(-c2ccnc3[nH]ccc23)s1)c1ccccc1 (stereo not shown) [GSK1322949],59%,0%,74%,58%,22%,69%,0%,68%,99.9%,70%,0%,0%,0%,29%,93.7%,5%,0%,26%,5%,3%
COc1cc(Nc2nccc(N3CCC(NS(=O)(=O)c4ccc(NC(C)=O)cc4)CC3)n2)cc(OC)c1OC [GSK1379825],88%,24%,19%,38%,0%,0%,15%,0%,83%,0%,52%,0%,51%,92.3%,80%,13%,0%,19%,0%,0%
Nc1ncc(-c2ccc3nccc(-c4ccncc4)c3c2)cc1S(=O)(=O)N1CCCCC1 [GSK1693850],50%,12%,36%,35%,0%,31%,0%,2%,6%,0%,0%,0%,7%,12%,0%,35%,8%,25%,29%,0%
Nc1cccc(-c2ccc3c(N)n[nH]c3c2)c1 [GSK2193613],64%,0%,0%,0%,6%,73%,0%,2%,64%,95.4%,10%,100%,19%,0%,0%,26%,6%,17%,21%,0%
CN(C)CCOc1ccc(-c2cc(-c3ccc(Cl)c(O)c3)c(-c3ccncc3)[nH]2)cc1.Cl.Cl [SB-684387],21%,0%,15%,0%,43%,36%,0%,7%,4%,13%,0%,0%,0%,8%,5%,34%,0%,17%,0%,0%
CC(C)c1nc(-c2ccc(F)c(NS(=O)(=O)c3c(F)cccc3F)c2)c(-c2ccnc(Nc3ccc(N4CCOCC4)nc3)n2)s1 [GSK1804250],100%,22%,45%,54%,70%,26%,15%,21%,11%,0%,52%,8%,52%,4%,0%,46%,17%,3%,23%,23%
O=C(Nc1n[nH]c2nc(-c3ccccc3O)ccc12)C1CC1 [SB-711880],63%,0%,0%,27%,0%,74%,0%,0%,38%,57%,0%,0%,0%,4%,0%,10%,0%,16%,0%,20%
Nc1ncnc2scc(-c3ccc(NC(=O)Cc4cc(F)ccc4F)cc3)c12.O=C(O)C(F)(F)F [SB-731254-M],99.7%,11%,4%,14%,0%,35%,0%,0%,47%,60%,0%,28%,34%,0%,4%,20%,42%,0%,30%,24%
N#CC1(c2cccc(C(=O)Nc3cccc(Oc4ccc5nc(NC(=O)C6CC6)sc5n4)c3)c2)CC1,99.1%,18%,1%,80%,2%,54%,0%,40%,0%,36%,1%,22%,17%,0%,0%,0%,4%,8%,0%,4%
COC(=O)Nc1nc2ccc(Oc3ccc(NC(=O)Nc4cc(C(F)(F)F)ccc4F)cc3)cc2[nH]1.Cl [GW654607],94.2%,7%,0%,98.5%,88%,15%,0%,73%,94.9%,0%,2%,21%,1%,15%,0%,61%,6%,0%,6%,8%
COc1ccc(C2=C(Nc3cccc(O)c3)C(=O)NC2=O)cc1 [SB-390766],17%,0%,99.4%,28%,0%,0%,73%,93.5%,17%,2%,0%,0%,0%,0%,2%,100%,7%,100%,0%,0%
CC(C)NCC(Cc1ccccc1)NC(=O)c1cc(Br)c(-c2ccnc3[nH]ccc23)s1.Cl.Cl (stereo not shown) [GSK1383281],3%,79%,97.5%,39%,17%,37%,0%,0%,90.5%,13%,4%,0%,0%,25%,89%,43%,0%,0%,0%,26%
